# Source: PubChem BioAssay
# This is a sample that favours compounds with a hit; in the whole collection about 2.3% have one here.
# SENP7 block – SENP7 protease inhibition. 330,000 tested, 1.5% active. AID 434973. Q9BQF6. recombinant SENP7, Z-RLRGG-aminoluciferin luminescence, 40 min. inhibition, % at 5 µM;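 active = inhibition above about 50% at the single test dose, limit read from the data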;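 note: plate controls were DMSO with enzyme for no effect and no enzyme buffer wells for full effect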
# Target sequence (Q9BQF6 706-1050 limits assumed): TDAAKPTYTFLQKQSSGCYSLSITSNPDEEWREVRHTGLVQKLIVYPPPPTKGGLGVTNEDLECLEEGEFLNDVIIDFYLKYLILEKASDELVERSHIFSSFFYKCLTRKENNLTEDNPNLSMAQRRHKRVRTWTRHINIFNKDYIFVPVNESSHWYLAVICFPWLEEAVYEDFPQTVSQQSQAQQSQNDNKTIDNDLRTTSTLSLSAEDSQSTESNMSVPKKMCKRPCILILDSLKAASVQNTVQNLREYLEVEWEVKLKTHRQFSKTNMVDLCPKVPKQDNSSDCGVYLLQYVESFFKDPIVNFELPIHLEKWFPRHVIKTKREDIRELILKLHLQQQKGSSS
# HSP90 inh – blocks HSP90-mediated luciferase refolding in reticulocyte lysate; Rabbit reticulocyte lysate, luciferase refolding luminescence, 3 h; inhibition, % at 5.6 µM; 290,000 tested, 0.91% active; AID 1789;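 active = inhibition above the screen-wide mean plus 3 SD, computed separately per campaign, cut at about 16% in these data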;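 note: 0% = DMSO wells and 100% = 60 µM geldanamycin wells; inhibitors lower the luminescence because luciferase stays unfolded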
# SENP8 block-1 – SENP8 (human) protease inhibition; inhibition, % at 20 µM; recombinant SENP8, Nedd8 substrate fluorescence; 360,000 tested, 0.64% active; AID 602440; in the data active = inhibition mostly above about 40%, no sharp cut-off; inactive = mostly below about 27%
# Target sequence (Q96LD8 whole entry, looked up): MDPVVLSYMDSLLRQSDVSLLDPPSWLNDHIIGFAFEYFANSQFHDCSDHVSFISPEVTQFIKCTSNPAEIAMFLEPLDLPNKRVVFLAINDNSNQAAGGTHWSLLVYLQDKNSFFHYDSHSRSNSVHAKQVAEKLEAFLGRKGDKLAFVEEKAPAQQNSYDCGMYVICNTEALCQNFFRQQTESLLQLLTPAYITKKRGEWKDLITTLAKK
# SENP8 block-2 – SENP8 protease inhibition | Q96LD8 | purified SENP8, Z-RLRGG-aminoluciferin cleavage, luminescence | inhibition, % at 10 µM | 330,000 tested, 1.2% active; in the data active = inhibition above about 50%
# SENP6 inh – inhibitors of human SENP6 protease. Q9GZR1. inhibition, % at 10 µM. 330,000 tested, 1.8% active. Recombinant SENP6 catalytic domain, aminoluciferin luminescence;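 active = inhibition above about 50% at the single tested dose, limit read from the data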;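 note: plate controls were DMSO wells with enzyme for no effect and DMSO wells lacking enzyme for full effect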
# LGR2 inh – inhibitors of bursicon-induced Drosophila LGR2 receptor cAMP signaling; HEK293 LGR2, CRE-luciferase, bursicon-stimulated, 4 h; inhibition, % at 9.99 µM; 380,000 tested, 0.35% active;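 active = drop in luminescence signal, shown as inhibition above about 50% in the replicate tests, limit read from the data, passing the limit was not always enough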;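 note: agonist challenge used bursicon conditioned medium at about half maximal strength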
# SENP8 confirm – human SENP8 inhibition, confirmed. shares compounds with SENP7 block. Recombinant SENP8, Z-RLRGG-aminoluciferin luminescence, 60 min. inhibition, % at 12.5 µM. 6,200 tested, 40% active. AID 488912;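 active = mean inhibition across replicates above about 50%, limit read from the data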
# SENP6 confirm – human SENP6 inhibition, confirmed | shares compounds with SENP7 block | recombinant SENP6, Z-RLRGG-aminoluciferin luminescence | inhibition, % at 12.5 µM | 6,200 tested, 58% active | AID 488915
# SENP7 confirm – confirmation of human SENP7 protease inhibitors | shares compounds with SENP7 block | recombinant SENP7, Z-RLRGG-aminoluciferin luminescence, 40 min | inhibition, % at 12.5 µM | 6,200 tested, 69% active
# Casp3 SENP sel – caspase-3 inhibition (SENP selectivity assay). 6,200 tested, 60% active. AID 488918. shares compounds with SENP7 block. purified caspase-3, Z-DEVD-aminoluciferin luminescence, 60 min. inhibition, % at 12.5 µM;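 active = mean inhibition above about 50%, limit read from the data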;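 note: plate controls were enzyme with DMSO for no effect and wells without caspase-3 for full effect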
# SENP luc ctr – luminescence interference (SENP counter-screen); shares compounds with SENP7 block; inhibition, % at 12.5 µM; 6,200 tested, 39% active; Pre-incubated SENP8/Z-RLRGG-aminoluciferin, luciferase luminescence interference;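 active = mean inhibition above about 50% when retested at one dose, limit read from the data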;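 note: plate controls were DMSO wells with completed reaction for no effect and substrate without enzyme for full effect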
# * = called active by the depositor; i = inactive; . = no result shown; ! = a repeat was not active.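 Rule for the calls, unless noted: active = mean inhibition above about 50% in the one-dose retest (limit read from the data); inactive = the rest.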
SMILES,SENP7 block,HSP90 inh,SENP8 block-1,SENP8 block-2,SENP6 inh,LGR2 inh,SENP8 confirm,SENP6 confirm,SENP7 confirm,Casp3 SENP sel,SENP luc ctr
CC(=O)/C=C(\C)Nc1ccc(-c2cnc(-c3ccccc3)o2)cc1,72*,-2,-492,78*,76*,.,29,28,48,22,45
CC(C)NC(=O)Nc1ccc2c(c1)C(=O)N([C@@H](C)CO)C[C@@H](C)[C@@H](CN(C)C(=O)NC1CCCCC1)OCCCC[C@@H](C)O2,.,.,.,.,.,9,.,.,.,.,.
C[C@@H]1CN([C@@H](C)CO)C(=O)Cc2cc(NS(=O)(=O)c3cccs3)ccc2O[C@H]1CN(C)C(=O)Nc1ccc2c(c1)OCO2,.,.,.,.,.,2,.,.,.,.,.
Cc1ccc(NC(=O)N2CCc3ccccc3C2)cc1C,-4,-4,4,-4,-11,-79,.,.,.,.,.
Cc1nc(C)c(-c2ccccc2)c(=O)[nH]1,11,-4,11,-9,-27,.,.,.,.,.,.
CC(C)NC(=O)N1CC2(C1)[C@@H](c1ccccc1)[C@@H](CO)N2C(=O)C1CC1,.,.,.,.,.,4,.,.,.,.,.
CN(C)S(=O)(=O)c1cccc(C(=O)N=C2N=C3C=CC(Cl)=CN3Cc3ccccc32)c1,89*,2,11,69*,91*,-78,12,15,42,67*,20
Cc1cc(C(=O)Nc2cccc3c2O[C@@H](CN(C)Cc2ccccc2)[C@H](C)CN([C@H](C)CO)C3=O)n(C)n1,.,.,.,.,.,2,.,.,.,.,.
C[C@@H]1CN([C@@H](C)CO)C(=O)c2cccc(NC(=O)Nc3ccc4c(c3)OCO4)c2O[C@H]1CN(C)C(=O)Nc1ccccc1,.,.,.,.,.,3,.,.,.,.,.
C[C@H](CO)N1C[C@H](C)[C@@H](CN(C)C(=O)Nc2ccc(C(F)(F)F)cc2)OCCCC[C@H](C)Oc2ccc(NS(=O)(=O)c3cccs3)cc2C1=O,.,.,.,.,.,10,.,.,.,.,.
CO[C@@H]1CN(C)C(=O)c2ccc(NC(=O)c3cccc(F)c3)cc2OC[C@@H](C)N(C(C)=O)C[C@@H]1C,.,.,.,.,.,16,.,.,.,.,.
Cc1oncc1C(=O)Nc1ccc2ccccc2c1,81*,-2,-8,67*,88*,-49,25,65*,96*,75*,77*
CCC(=O)N(C)C[C@@H]1Oc2cc(-c3ccccc3F)ccc2S(=O)(=O)N([C@H](C)CO)C[C@H]1C,.,.,.,.,.,2,.,.,.,.,.
CCN1[C@@H]2c3ccc(C4=CCCC4)c(=O)n3C[C@H]1[C@H](CO)[C@H]2C(=O)N[C@@H](C)c1ccccc1,.,.,.,.,.,-8,.,.,.,.,.
CC(C)(C)c1ccc(/C=C2\Oc3cc(O)ccc3C2=O)cc1,-1,-4,-190,-5,7,-79,.,.,.,.,.
COc1ccc2c3c([nH]c2c1)[C@@H](CO)N(C(=O)C1CCCC1)CC31CCN(C)CC1,.,.,.,.,.,3,.,.,.,.,.
Cc1cc(C(=O)Nc2cccc3c2O[C@H](CN(C)S(=O)(=O)c2ccc(F)cc2)[C@@H](C)CN([C@@H](C)CO)C3=O)n(C)n1,.,.,.,.,.,-5,.,.,.,.,.
CO[C@H]1CC[C@H]2CCOc3c(C#N)cccc3C(=O)N(C)C[C@H](C)C(=O)N(C)C[C@H]1O2,.,.,.,.,.,-14,.,.,.,.,.
CC(=O)Nc1ccc(N=Nc2c(C)[nH]n(C(N)=S)c2=O)cc1,67*,2,8,70*,53*,-10,64*,66*,93*,92*,39
COC(=O)c1ccccc1NC1=C/C(=N\S(=O)(=O)c2cccs2)c2ccccc2C1=O,52*,4,53*!,89*,63*,91*,29,64*,18,31,8
O=C(Nc1ccc2c(c1)OCCO2)c1ccccc1F,78*,14,10,58*,76*,.,69*,68*,92*,90*,81*
CN(C(=O)COc1ccc2ccc(=O)oc2c1)C1CCS(=O)(=O)C1 (stereo not drawn),92*,2,-291,2,12,-7,6,7,10,7,0
Cc1ccc(N=Cc2c(O)c3ccccc3oc2=O)c(C)c1,86*,6,-152,46,42,.,53*,52*,35,44,2
CCc1sc(C(=O)Nc2cccnc2)cc1Br,79*,-1,14,60*,84*,-41,0,67*,91*,64*,72*
COc1ccc2oc(-c3ccncc3)cc(=O)c2c1,.,.,i,.,.,-57,.,.,.,.,.
SMILES,SENP7 block,HSP90 inh,SENP8 block-1,SENP8 block-2,SENP6 inh,LGR2 inh,SENP8 confirm,SENP6 confirm,SENP7 confirm,Casp3 SENP sel,SENP luc ctr
C[C@@H]1CN([C@@H](C)CO)C(=O)c2cc(NC(=O)Nc3ccc(C(F)(F)F)cc3)ccc2O[C@@H]1CN(C)C(=O)Nc1ccc(F)cc1,.,.,.,.,.,-32,.,.,.,.,.
COc1cccc(NC(=O)Nc2ccc3c(c2)C(=O)N(C)[C@H]2CC[C@H](CC(=O)O)O[C@@H]2CO3)c1,.,.,.,.,.,-20,.,.,.,.,.
CC(=O)c1sc(N/N=C\c2ccccc2O)nc1C,43,1,-352,56*,68*,-102,-1,46,82*,46,38
CC(C)C#Cc1cnc2c(c1)C(=O)N([C@H](C)CO)C[C@H](C)[C@@H](CN(C)C(=O)c1ccccn1)O2,.,.,.,.,.,-10,.,.,.,.,.
O=C(c1cnn(-c2nc3ccccc3s2)c1)c1ccccc1O,82*,-1,17,38,79*,-44,16,37,24,18,9
O=C(Nc1ccc2c(c1)OCCO2)c1ccco1,54*,14,7,15,35,8,38,36,75*,80*,53*
CCCCOC(=O)Nc1ccc2c(C)cc(=O)oc2c1,62*,-5,-294,35,-34,.,3,3,50*,48,15
C[C@@H]1CN([C@@H](C)CO)C(=O)c2ccccc2-c2ccccc2CO[C@H]1CN(C)C(=O)[C@H](C)c1ccccc1,.,.,.,.,.,33,.,.,.,.,.
C/C(=C\C(=S)Nc1ccccc1)Nc1ccccc1,2,1,-21,-7,-9,-49,.,.,.,.,.
Cc1c(Cc2ccccc2)c(=O)n2c([nH]c3ccccc32)c1C#N,11,-1,-432,13,52*,16,-2,14,7,4,-1
